Test results reported in PubChem BioAssay AID686979 (National Center for Advancing Translational Sciences (NCATS), 2013).
In all, about 420,000 compounds went through this assay and about 50,000 (12%) were called active. Where a call stands in place of a potency, no number is given. Inconclusive results (about 26%) are left out. Calls come from the whole dose curve; as a rule, active = well fitted inhibition curve with a large enough effect; inconclusive = small, poorly fitted or top-dose-only effect; inactive = flat fitted curve, though single readings scatter. The full list was thinned out, with actives kept by preference.

Assay: qHTS for Inhibitors of human tyrosyl-DNA phosphodiesterase 1 (TDP1): qHTS in cells in presence of CPT; note: nearly all actives have a fitted effect of over 55% in size
Settings: chicken DT40 Tdp1-/-;hTDP1 cells + 20 nM CPT, ATP luminescence, 48 h; series mostly up to 46.2 µM
Summary of the method: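 Chicken DT40 Tdp1-/- cells complemented with human TDP1, 400 cells/well, exposed to compounds plus 20 nM camptothecin for at least 48 h at 37 C; viability read as ATP content by CellTiter-Glo luminescence.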
Potency is the fitted concentration of half-maximal effect.

SMILES | Potency
Cn1c2ccccc2c(=O)c2c(O)cccc21 | inactive
COc1ccc(NC2CCCN(C(=O)c3ccccc3-c3ncc[nH]3)C2)cc1 (configuration not stated) | inactive
COc1ccc(CNC(=O)C(=O)NCC2OCCN2C(=O)c2ccc(OC)cc2)cc1 (configuration not stated) | inactive
COc1ccc(NC(=O)C2Cc3c(-c4ccc5c(c4)OCO5)ccnc3O2)cn1 (configuration not stated) | 4.11 µM (active)
CCC1CCCCN1S(=O)(=O)c1ccc(NC(=O)c2cc(=O)c3ccccc3o2)cc1 (configuration not stated) | 3.26 µM (active)
O=C(O)CCC(=O)N(Cc1ccccc1)Cc1ccccc1 | inactive
COC(=O)CCCC1=CC2=CC(=O)C(C)(OC(=O)c3cccs3)C(=O)C2=CN1c1cccc(C#N)c1 (configuration not stated) | inactive
Cc1cc(NC(=O)CSc2nnnn2-c2ccc(F)cc2)no1 | inactive
CCCNC(=O)c1ccc(Cn2c(SCC(N)=O)nc3ccccc3c2=O)cc1 | inactive
CSc1nc(N(C)NC(=O)c2cccc(C)c2)c2ccccc2n1 | 0.0517 µM (active)
O=C1NC[C@@H](Cc2ccc(O)cc2)N(CCc2cccc(F)c2)C1=O | inactive
CCOc1cc(C)c(Cl)cc1S(=O)(=O)n1nnc2ccccc21 | inactive
O=C(O)C(=Cc1ccc([N+](=O)[O-])cc1)CCc1ccccc1 | inactive
COc1cccc(C(=O)NCCSc2ccc(Br)cc2)c1 | inactive
O=C(NCCc1cccc(F)c1)C1CCCN(c2nc3ccccc3s2)C1 (configuration not stated) | 18.4 µM (active)
COc1ccc(N2C(=O)CC(N3CCC(C(N)=O)CC3)C2=O)cc1 (configuration not stated) | inactive
COc1ccccc1C(=O)NC(=S)NC12CC3CC(CC(C3)C1)C2 | inactive
O=C(Nc1sc2c(c1-c1nc3ccccc3[nH]1)CCCC2)C1CC1 | inactive
CCCN(CCC)S(=O)(=O)c1ccc(C(=O)NNC(=O)c2cc(OC)c(OC)c(OC)c2)cc1 | inactive
Cc1ccc([C@@H]2CC(=O)[C@@H]3CN(S(=O)(=O)c4ccc(C)cc4)[C@H](c4ccccc4F)C[C@@H]3N2S(=O)(=O)c2ccc(Cl)cc2)cc1 | inactive
Cc1ccc(C(C(=O)NCC2CCCO2)N(C(=O)c2snc(C(N)=O)c2N)c2ccc(C(C)C)cc2)o1 (configuration not stated) | 23.1 µM (active)
CC1(C)S[C@@H]2[C@H](N=CN3CCCCCC3)C(=O)N2[C@H]1C(=O)O | inactive
Nc1nc(CSc2nnnn2-c2ccccc2)nc(Nc2ccccc2)n1 | inactive
COc1cc(/C=N/NC(=O)c2cc(-c3ccccc3C)nc3ccccc23)cc(OC)c1O | 5.8 µM (active)
CCCC(=O)N1CCC1(C)C(=O)NCc1ccc(SC)cc1 (configuration not stated) | inactive

SMILES | Potency
O=C(Nc1ncc2c(n1)-c1ccccc1OC2)c1ccc(Cl)cc1 | inactive
COc1ccc(C(C)C)cc1S(=O)(=O)Nc1ncn[nH]1 | inactive
O=C(NC(=O)c1ccccc1)NC(=O)c1ccccc1 | inactive
Cc1onc(-c2ccccc2)c1C(=O)N1CCOCC1 | inactive
NS(=O)(=O)c1cccc(NC(=O)COC(=O)/C=C/c2ccco2)c1 | inactive
C#CCOCCOCCOCCNc1nc(N2CCN(C(=O)[C@H](CCCN=C(N)N)n3cc(C(N)[C@@H](C)CC)nn3)CC2)nc(N2CCN(C(=O)[C@H](CO)n3cc([C@@H](N)C(C)C)nn3)CC2)n1 (some centres not stated) | inactive
CS(=O)(=O)N(CC(=O)N1CCc2ccccc2C1)c1ccc(Br)cc1 | inactive
Cc1ccc(OC(=O)CCC(=O)Nc2ccc(Br)cc2)cc1 | inactive
Cn1c(C(=O)O)ccc1S(=O)(=O)N(Cc1ccccc1)Cc1ccccc1 | inactive
Cc1c(NC(=O)CSCc2ccccc2)cccc1C(=O)O | inactive
CC(=O)C1=C(C)NC(=O)NC1c1cc(Br)ccc1OCC#N (configuration not stated) | inactive
COc1ccc(S(=O)(=O)N2CCN(C(C)C(=O)Nc3ccc(C(C)C)cc3)CC2)cc1 (configuration not stated) | 29.1 µM (active)
O=[N+]([O-])c1ccc(Oc2ccc(F)cc2Br)c2ccncc12 | 18.4 µM (active)
COc1ccc(N2CCN(CCCNC(=O)C3CCN(S(=O)(=O)N4CCOCC4)CC3)CC2)cc1 | inactive
COC(=O)c1ccc2nc(-c3cccc(Br)c3)c(Cc3ccccc3C(F)(F)F)n2c1 | inactive
S=C(Nc1ccc(Cl)cc1Cl)N1CCCC1 | inactive
C/C=C/NNC(=O)Cc1ccc(OC)cc1 | 3.55 µM (active)
Cc1ccc(-c2ccc(CCC(=O)O)n2-c2ccc(C(N)=O)cc2)cc1 | inactive
C/C=C/C=C/C(=O)O | inactive
CC(C)(C)C1C/C(=C/c2ccco2)C(=O)/C(=C/c2ccco2)C1 (configuration not stated) | 23.1 µM (active)
O=C(NNS(=O)(=O)Cc1ccccc1)c1ccc([N+](=O)[O-])cc1 | inactive
Oc1ccc(Cl)c2c1CCC2 | inactive
Cn1nccc1NC(=O)CC(CC(=O)O)c1ccccc1 (configuration not stated) | inactive
COc1ccc(Cn2ccn(Cc3cccc(OC)c3)c(=O)c2=O)cc1 | inactive
COC(=O)c1ccc(CNC(=O)C2CCC(=O)N(Cc3cccc(F)c3)C2)cc1 (configuration not stated) | inactive

SMILES | Potency
CNC[C@@H]1Oc2c(NS(C)(=O)=O)cccc2C(=O)N([C@@H](C)CO)C[C@H]1C | inactive
Cc1ccnc(NC(=O)c2ccco2)n1 | inactive
CCOc1cc(C(C(=O)NCC2CCCO2)N(C(=O)Cn2nnc3ccccc32)c2cccc(OC)c2)ccc1O (configuration not stated) | inactive
Cc1cc(C)c(NC(=O)c2cc3sc(Cl)cc3n2C)c(C)c1 | inactive
CN1CCc2c(sc3c2c(NCc2ccco2)nc2nnnn23)C1 | 29.1 µM (active)
COc1ccc(-c2cc(-c3ccc(F)cc3)nc3c2COc2ccccc2-3)cc1 | inactive
Cc1oc(-c2ccccc2Cl)[n+]([O-])c1C | 14.6 µM (active)
COc1ccccc1OC(C)C(=O)Nc1ccc(S(=O)(=O)Nc2nccs2)cc1 (configuration not stated) | inactive
Cc1noc(C)c1C(=O)OC(C)C(=O)Nc1ccc2c(c1)OCO2 (configuration not stated) | inactive
CCc1nc2ccc(C(=O)N(C)CCN(C)C)cn2c1N(CC)CCOC | inactive
COC(=O)c1ccccc1NC(=O)c1ccc(COc2ccccc2Cl)o1 | inactive
O=C1[C@@H](c2ccccc2)[C@@H](c2ccccc2)N1c1cccnc1 | 16.4 µM (active)
CCOC(=O)c1sc(=S)n2c1[nH]c(=O)c1ccc(C(=O)OC)cc12 | 10.3 µM (active)
CCCn1c(N)c(N(CCOC)C(=O)C2CCCC2)c(=O)[nH]c1=O | inactive
Cc1ccc(C(=O)CSc2nnc(Cn3nnc4ccccc43)n2C)cc1 | inactive
CCCc1cc(=O)[nH]c2nnc(SCC(=O)Nc3nnc(SCC)s3)n12 | inactive
CCOC(=O)c1c(S(=O)(=O)Nc2ccc(CN3CCC(C)CC3)cc2)c(C)n(C)c1C | inactive
O=C(NC1CCCCC1)n1c(=O)oc2cc(S(=O)(=O)N3CCCCC3)ccc21 | inactive
CCc1ccccc1NC(=O)Cc1cn(C)c2ccccc12 | inactive
COc1cc(OC)c(NC(=O)c2c3c(nn2C)-c2ccccc2SC3)cc1Cl | inactive
O=C(CN1CCC(NC(=O)Nc2ccccc2)CC1)Nc1cccc([N+](=O)[O-])c1 | inactive
Cc1ccccc1C(=O)N1CCN(c2ccc(NC(=O)c3cccs3)cc2)CC1 | 18.4 µM (active)
Cc1ccc(S(=O)(=O)N(C)C)cc1NC(=O)c1ccccc1Br | inactive
N#Cc1ccc[n+](CC(=O)c2ccc(O)c(O)c2)c1 | inactive
COc1ccc(F)cc1S(=O)(=O)NCC(c1ccc2c(c1)OCO2)N1CCN(C)CC1 (configuration not stated) | inactive

SMILES | Potency
CC(=O)N[C@H]1[C@H]([C@H](O)[C@H](O)CO)OC(C(=O)O)=C[C@@H]1O | inactive
Cc1ccc(OCCC(=O)OCC(=O)N2c3ccccc3NC(=O)C2(C)C)cc1 | inactive
COc1ccccc1NC(=O)/C=C/C(N)=O | 2.06 µM (active)
CC1CCN(C(=O)CCNC(=O)c2ccccc2)CC1 | inactive
COc1ccccc1CNC(=O)C(Cc1ccccc1)NS(=O)(=O)c1ccc2c(c1)oc(=O)n2C (configuration not stated) | 20.6 µM (active)
CCCCN1C(=O)/C(=C(/C#N)C(N)=O)c2ccccc21 | inactive
Cc1c(CCC(=O)N[C@@H](CC(C)C)C(=O)O)c(=O)oc2c(C)c3oc4c(c3cc12)CCCC4 | inactive
O=C(NCc1ccncc1)C1CCN(C(=O)c2cccc(Cl)c2)CC1 | inactive
O=C(c1cccc(Cl)c1)N1CCN(CCc2ccncc2)CC1 | inactive
O=C1CN(C(=O)Nc2ccccc2C(F)(F)F)C(c2ccccc2)c2c(sc3c2CCCC3)N1 (configuration not stated) | 20.6 µM (active)
Cc1nc(NCCN)c(C#N)c2c1COC(C)(C)C2 | inactive
CCC(C)[C@H]1COCCS(=O)(=O)N1Cc1ccc(C)cc1 (some centres not stated) | inactive
O=C(COC(=O)c1cc[n+]([O-])cc1)Nc1ccc(Cl)c(C(F)(F)F)c1 | inactive
Cc1ccc(S(=O)(=O)NCC(=O)N(CC(=O)NCC2CCCO2)c2cccc(F)c2)cc1 (configuration not stated) | inactive
COc1ccc(C(=O)NC(=S)N2CCCCC2c2cccnc2)cc1OC (configuration not stated) | inactive
O=C(NC(c1ccc(-c2ccccc2)cc1)c1cnccn1)C1CCN(CCOc2ccc(Cl)cc2Cl)CC1 (configuration not stated) | 16.4 µM (active)
CC1(C(=O)Nc2ccccc2Br)CCN1C(=O)CC1CC1 (configuration not stated) | inactive
COc1ccc(CN2CC[C@H]3C=CC[C@@H](C(=O)N4CCOCC4)[C@H]3C2=O)cc1OC | inactive
COc1cccc(Cn2cnc3c([N+](=O)[O-])c(C)c(C)cc32)c1 | inactive
N#CC1=C(N)Oc2cc(N)ccc2C1c1ccccc1 (configuration not stated) | 23.1 µM (active)
CC(=O)Nc1ccc(S(=O)(=O)Oc2ccc(/C=N/N=C3/NC(=O)C(CC(=O)O)S3)cc2)cc1 (configuration not stated) | inactive
NS(=O)(=O)c1ccc2nc(NC(=O)COc3ccccc3)sc2c1 | inactive
